FBW7 act: FBW7 E3 ligase activators, primary screen, biochemical, AlphaScreen, human | F-box/WD repeat-containing protein 7 (Homo sapiens), Q969H0 | AlphaScreen FBW7–phospho-cyclin E peptide binding, activator screen | normalized activity (activation), % at 26.1 µM | hit rate 0.13% among 650,000 | AID 1259310, 2017; in the data active = normalized activity above about 1.9%;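 also: purified mutant Fbw7 with reduced substrate affinity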
MITF primary: MITF inhibitors, primary screen, biochemical, AlphaScreen, human; AlphaScreen MITF homodimerization, bead proximity signal; hit rate 0.91% among 650,000; Microphthalmia-associated transcription factor (Homo sapiens), O75030; inhibition, % at 2.6 µM; in the data active = inhibition above about 50%
GPR151 activ: activators of human GPR151, primary screen, cell-based, PathHunter beta-arrestin, luminescence; AID 1508602, 2020; activation, % at 11.2 µM; PathHunter beta-arrestin GPR151 cells; hit rate 1% among 650,000; G-protein coupled receptor 151 (Homo sapiens), Q8TDV0; in the data active = activation above about 4.9%
Target sequence (Q8TDV0 whole entry, looked up): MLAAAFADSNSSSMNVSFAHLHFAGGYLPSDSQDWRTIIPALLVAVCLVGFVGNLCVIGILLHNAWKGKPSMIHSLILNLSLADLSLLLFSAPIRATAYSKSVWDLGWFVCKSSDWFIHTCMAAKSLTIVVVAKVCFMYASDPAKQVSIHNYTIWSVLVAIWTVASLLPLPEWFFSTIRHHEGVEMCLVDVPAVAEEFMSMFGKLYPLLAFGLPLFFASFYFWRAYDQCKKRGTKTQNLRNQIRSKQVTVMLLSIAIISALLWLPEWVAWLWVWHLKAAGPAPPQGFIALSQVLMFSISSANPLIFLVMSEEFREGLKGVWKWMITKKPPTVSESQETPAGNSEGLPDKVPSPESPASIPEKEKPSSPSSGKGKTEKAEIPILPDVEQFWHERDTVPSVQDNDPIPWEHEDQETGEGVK
TEAD-YAP block: TEAD-YAP interaction inhibition, primary screen, TEAD-YAP interaction inhibitor project, luminescence, HEK-TIYL cells | TEAD-Gal4/YAP UAS-luciferase luminescence | inhibition, % at 9.12 µM | hit rate 1.4% among 640,000; in the data active = inhibition above about 32%
MITF confirm: MITF inhibitors, retest of hits, confirmation, biochemical, AlphaScreen, triplicate; shares compounds with MITF primary; AlphaScreen MITF homodimerization, biotin/His-MITF beads; inhibition, % at 2.6 µM; hit rate 16% among 4,700; AID 1259372, 2018;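 active = inhibition above a cutoff derived from the DMSO control wells, cut at about 28% in these data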;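 also: inhibitors lower the bead chemiluminescence by keeping MITF from dimerizing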
AlphaScreen DR: AlphaScreen optical interference compounds, dose response, counter-screen, biochemical, HTS; shares compounds with MITF primary; AlphaScreen optical interference counterscreen, cell-free; IC50, µM; hit rate 6% among 480; AID 1259373, 2018; call rule not given here
AlphaScreen intf2: AlphaScreen optical interference compounds, counter-screen for MITF inhibitor project, biochemical, triplicate | shares compounds with MITF primary | LysRS AlphaScreen counterscreen, signal interference | inhibition, % at 2.6 µM | hit rate 7.6% among 4,700 | AID 1259376, 2018;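 active = inhibition above a cutoff derived from the DMSO control wells, cut at about 30% in these data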
Large screens that a line does not name were inactive (follow-up assays come after a bar, where shown). This is a sample that favours compounds with a hit; in the whole collection about 3.4% have one here.

COc1ccc(CN2C(=O)C(=O)c3cc(Br)cc(C)c32)cc1OC	none
COc1cc(/C=C2\N=C(c3ccccc3F)OC2=O)cc(Br)c1OC(C)=O	none
COc1ccc(-c2ncc3ccccn23)cc1OC	MITF primary 70 | MITF confirm inactive | AlphaScreen intf2 36
Clc1ccc(OCCCn2cncn2)cc1Cl	MITF primary 63 | MITF confirm inactive | AlphaScreen intf2 inactive
Cc1ccccc1C1NC(=S)NC2=C1C(=O)CC(C)(C)C2 (stereo unspecified)	none
Cc1ccc2cc3c(N)c(C(=O)Nc4nc(C)c(C)s4)sc3nc2c1	none
O=C(Cc1ccc(Br)cc1)Nc1ccc(-c2cn3c(n2)SCC3)cc1	none
COc1ccc(CN2CCN(Cc3cccc(F)c3)CC2)cc1OC	MITF primary 63.9 | MITF confirm inactive | AlphaScreen intf2 inactive
Cc1ccc(SCCCNCC(C)O)cc1 (stereo unspecified)	none
CCCNC(=O)c1ccccc1NC(=O)c1ccc(OC)cc1	none
CCOc1cccc(OCCCCN2CCN(C)CC2)c1	MITF primary 71 | MITF confirm inactive | AlphaScreen intf2 inactive
Cc1cccc(NCc2ccccc2O)c1C	none
COc1cc(S(=O)(=O)NCc2cccnc2)ccc1Cl	none
CC1(NC(=S)Nc2n[nH]c(N)n2)CCS(=O)(=O)C1 (stereo unspecified)	none
COc1ccc([N+](=O)[O-])cc1N(CC(=O)O)S(C)(=O)=O	MITF primary 58.7 | MITF confirm inactive | AlphaScreen intf2 inactive
CC1=NN(c2ccccc2)C(=O)C1C(c1ccccc1[N+](=O)[O-])C(C#N)C#N (stereo unspecified)	MITF primary 52 | MITF confirm inactive | AlphaScreen intf2 inactive
Nc1n[nH]c(CC(=O)N(Cc2ccccc2)C2(C(=O)Nc3ccccc3)CCCCC2)n1	MITF primary 70.4 | MITF confirm 109.2 | AlphaScreen intf2 100.6
CS(=O)(=O)N(CC(=O)N1CCN(Cc2ccc3c(c2)OCO3)CC1)c1ccc(F)cc1	MITF primary 75 | MITF confirm inactive | AlphaScreen intf2 inactive
O=C(c1cccc(Cl)c1)N1CCC(N2CCN(c3ccccc3)CC2)CC1	MITF primary 79 | MITF confirm inactive | AlphaScreen intf2 inactive
Cc1ccc(Cn2nnc3c(=O)[nH]c(C4CCN(C(=O)C(F)(F)F)CC4)nc32)cc1	MITF primary 75.5 | MITF confirm inactive | AlphaScreen intf2 inactive
O=C(Cn1nc(-c2ccc(F)cc2)n(-c2ccncc2)c1=O)N1CCCC1	none
Cc1nc(NC(=O)c2ccccc2)sc1-c1csc(Nc2cccc([N+](=O)[O-])c2)n1	none
COc1cccc(CN2C(=O)C3C(C(=O)Nc4ccc(Cl)cc4)C4C=CC3(O4)C2C(=O)NC2CCCCC2)c1 (stereo unspecified)	none
CC(C)N(C(=O)CSc1nnc(NC(=O)c2ccc(F)cc2)s1)C(C)C	none
O=C(Nc1ccc(Oc2ccccc2)cc1)c1ccnc(-c2cccs2)c1	MITF primary 57 | MITF confirm 53 | AlphaScreen DR inactive | AlphaScreen intf2 inactive
COc1cc(-c2cnc3ccc(NCc4cccs4)nn23)cc(OC)c1OC	none
Cc1ncn(-c2ccc(Nc3ncc4cccc(C)c4n3)cc2)n1	none
O=c1[nH]c2ccccc2n1CN1CCc2ccccc2C1	MITF primary 51 | MITF confirm inactive | AlphaScreen intf2 inactive
Cn1cccc1CN1CCN(C(=O)c2ccc(F)cc2)CC1	MITF primary 53.4 | MITF confirm inactive | AlphaScreen intf2 inactive
CN(C)CCCN(CCCN(C)C)Cc1cccc(C(F)(F)F)c1	MITF primary 56.7 | MITF confirm inactive | AlphaScreen intf2 inactive
COc1ccc(NC(=O)CN(C)C(C)C(=O)N2CCCCC2)cc1 (stereo unspecified)	MITF primary 65.7 | MITF confirm inactive | AlphaScreen intf2 inactive
c1ccc2nn(C34CC5CC(CC(C5)C3)C4)nc2c1	none
CC(C)(C)c1csc(CN2CCN(CC(=O)Nc3ccc4c(c3)OCO4)CC2)n1	MITF primary 79.5 | MITF confirm inactive | AlphaScreen intf2 inactive
Cc1ncc(CN2CCCC(CNC(=O)c3cccc4ccccc34)C2)s1 (stereo unspecified)	none
COCc1nc2ccccc2n1CCc1noc(-c2ccccc2OC)n1	MITF primary 94.9 | MITF confirm inactive | AlphaScreen intf2 inactive
CC1CC(NC(=O)c2ccccc2Br)CC(C)(C)C1 (stereo unspecified)	none
COC(=O)c1sc(NC(=O)CN2CCCCC2C)c(C(=O)OC)c1C (stereo unspecified)	MITF primary 59 | MITF confirm inactive | AlphaScreen intf2 inactive
CCCN(CCO)Cc1c(F)cccc1Cl	MITF primary 55.9 | MITF confirm inactive | AlphaScreen intf2 inactive
O=S1(=O)CC(OS(=O)(=O)c2ccccc2)C(OS(=O)(=O)c2ccccc2)C1 (stereo unspecified)	MITF primary 70.7 | MITF confirm inactive | AlphaScreen intf2 inactive
O=C(c1cc(Cl)cc(Cl)c1)N1CCCCC1	MITF primary 62 | MITF confirm inactive | AlphaScreen intf2 inactive
COc1cccc(CN2CCN(Cc3ccc(OC)c(OC)c3OC)CC2)c1OC	MITF primary 77 | MITF confirm inactive | AlphaScreen intf2 inactive
CC(=O)Nc1ccnn1C1CCN(Cc2cccc(OC3CCCC3)c2)CC1	MITF primary 56 | MITF confirm inactive | AlphaScreen intf2 inactive
CCOC(=O)C1CCN(C(=O)c2cc3nc(-c4ccc(OC)cc4)cc(C(F)(F)F)n3n2)CC1	MITF primary 61 | MITF confirm inactive | AlphaScreen intf2 inactive
COc1cccc(CN2CCN(Cc3cccc(F)c3)CC2)c1OC	MITF primary 66.4 | MITF confirm inactive | AlphaScreen intf2 inactive
CN1C(=S)SC(c2ccccc2)N(C)C1c1ccccc1 (stereo unspecified)	none
CN1CCC(=NNc2nc3ccccc3[nH]2)CC1	MITF primary 53 | MITF confirm inactive | AlphaScreen intf2 inactive
N#CCCN(CC(=O)c1ccc(Br)cc1)Cc1ccco1	MITF primary 63 | MITF confirm inactive | AlphaScreen intf2 inactive
COc1cc(/C=C2\SC(N)=NC2=O)ccc1OC(=O)c1ccc(Cl)cc1	none
COC(=O)CCc1cc2c(C)cc(=O)oc2cc1OCc1ccc(C)cc1	MITF primary 78.5 | MITF confirm 37.6 | AlphaScreen DR inactive | AlphaScreen intf2 inactive
COc1ccc(CN2CCN(CCOc3ccc([N+](=O)[O-])c(C)c3)CC2)c(OC)c1OC	MITF primary 83 | MITF confirm inactive | AlphaScreen intf2 inactive
O=C(Nc1ccc2c(c1)C(=O)N(c1ccc(Br)cc1)C2=O)c1ccccc1	none
c1ccc(CN2CCN(C3CCCCC3)CC2)nc1	MITF primary 59.9 | MITF confirm inactive | AlphaScreen intf2 inactive
Cc1nnc(NC(=O)Cn2c3c(c4ccccc42)CCC3)s1	none
FC(F)(F)c1ccccc1CN1CCOCC1	MITF primary 76.9 | MITF confirm inactive | AlphaScreen intf2 inactive
CS(=O)(=O)N(CC(=O)Nc1ccc(F)c(Cl)c1)c1ccccc1F	none
O=C(Cc1ccc(Cl)cc1)N/N=C/c1c[nH]c2ccccc12	none
Cc1ccc(NC(=O)CN2C(=O)N/C(=C\c3ccc(N4CCCC4)cc3C)C2=O)cc1	none
Cc1nnsc1C(=O)N1CCC(c2ccccc2)C1 (stereo unspecified)	none
O=c1c(-c2ccccc2)coc2cc(OCCN3CCOCC3)ccc12	none
O=C(CN1CCCC1)NC(c1ccccc1)c1ccccc1	MITF primary 58.8 | MITF confirm inactive | AlphaScreen intf2 inactive
